Source: PubChem BioAssay (Tox21)
A number with no mark means an inactive call. Results filed as inconclusive are left out. Active and inactive are the calls of the source. Unless noted, calls follow the shape of the dose curve; as a rule, active = well fitted curve in the direction sought with a large enough effect in the repeat runs; inconclusive = weak or mixed curves; inactive = no such curve, though single readings can be large; an effect the other way counts as inactive or inconclusive.

System: not listed separately
Assay: qHTS assay to identify small molecule antagonists of the androgen receptor (AR) signaling pathway - cell viability counter screen (AID 743033; also: nearly all actives have a fitted effect of over 45% in size; also: potency is read from the fitted curve at half-maximal effect)
Details: AR-bla HEK293 viability, CellTiter-Glo luminescence, 16 h; series mostly up to 58.5 µM; activity change, negative = cytotoxicity: at the top concentration
% is scaled to controls: 0 for no effect and ±100 for the full control effect.

With `c1cc(N(CC2CO2)CC2CO2)ccc1Cc1ccc(N(CC2CO2)CC2CO2)cc1` (centres undefined) the Potency was 54.9 µM (active).
For `O=c1cc(-c2ccccc2)oc2ccc3ccccc3c12`, the Potency was 21.9 µM (active).
In the case of `CN1C(=O)OC(C)(C)C1=O`, the Potency is reported as “inactive”.
In the case of `CC(=O)NC1(c2cccc(F)c2)CCN(CC[C@@]2(c3ccc(Cl)c(Cl)c3)CN(c3ccccc3)C(=O)CO2)CC1`, the Potency is reported as 39 µM (active).

Point of comparison: `Cc1ccc(Cl)c(Nc2ccccc2C(=O)O)c1Cl`, “activity change, negative = cytotoxicity” value 8.92%. Against it:
- Nc1cccc2c1CN(C1CCC(=O)NC1=O)C2=O (centres undefined) — lower, -5.34%
- CCCCN1CCCC1C(=O)Nc1c(C)cc(C)cc1C (centres undefined) — lower, -1.42%
- C=C/C(C)=C/C/C=C(\C)CCC=C(C)C — lower, -16.7%
- C=C(C)CCCC(C)CCO (centres undefined) — lower, -0.307%
- CCC1(CO)COCOC1 — lower, -5.5%
- COC(=O)CCS — lower, -1.67%
- CCn1cc(C(=O)O)c(=O)c2cc(F)c(N3CCNCC3)cc21 — lower, 5.48%
- Cc1cc(C)c(N)cc1C — lower, 2.46%
- CC(=O)Nc1ccc(C)cc1C — lower, -23.9%
- O=C(O)CCCCCCCCCCCBr — lower, -11%
- C1C[C@@H]2[C@H]3CC[C@H](C3)[C@@H]2C1 — higher, 10.6%
- C/C=C/C=C/C=O — lower, -9.37%
- CC1(C)S[C@@H]2[C@H](NC(=O)C(c3ccccc3)S(=O)(=O)O)C(=O)N2[C@H]1C(=O)O (some centres undefined) — lower, 5.51%
- CC1(CN2CCC(n3c(=O)[nH]c4ccccc43)CC2)OCc2ccccc2-n2cccc21 (centres undefined) — lower, -19.4%
- CCOC(=O)c1ccccc1C(=C1C=C(Br)C(=O)C(Br)=C1)c1cc(Br)c(O)c(Br)c1 — lower, -26.4%
- Oc1c(I)cc(I)c2cccnc12 — lower, 3.58%

Point of comparison: `CCC(=O)OC`, “activity change, negative = cytotoxicity” value -0.803% [at 78.9 µM]. Against it:
- O=C(OC(=O)c1ccccc1)c1ccccc1 — higher, 1.56% [at 78.9 µM]
- CCC(OCCCOC)OC(C)=O (centres undefined) — higher, 2.1% [at 78.9 µM]
- C(=C\c1ccccc1)/c1ccccc1 — lower, -2.64% [at 78.9 µM]

Target: Androgen receptor (Homo sapiens) (UniProt P10275)
Sequence (P10275 whole entry, looked up): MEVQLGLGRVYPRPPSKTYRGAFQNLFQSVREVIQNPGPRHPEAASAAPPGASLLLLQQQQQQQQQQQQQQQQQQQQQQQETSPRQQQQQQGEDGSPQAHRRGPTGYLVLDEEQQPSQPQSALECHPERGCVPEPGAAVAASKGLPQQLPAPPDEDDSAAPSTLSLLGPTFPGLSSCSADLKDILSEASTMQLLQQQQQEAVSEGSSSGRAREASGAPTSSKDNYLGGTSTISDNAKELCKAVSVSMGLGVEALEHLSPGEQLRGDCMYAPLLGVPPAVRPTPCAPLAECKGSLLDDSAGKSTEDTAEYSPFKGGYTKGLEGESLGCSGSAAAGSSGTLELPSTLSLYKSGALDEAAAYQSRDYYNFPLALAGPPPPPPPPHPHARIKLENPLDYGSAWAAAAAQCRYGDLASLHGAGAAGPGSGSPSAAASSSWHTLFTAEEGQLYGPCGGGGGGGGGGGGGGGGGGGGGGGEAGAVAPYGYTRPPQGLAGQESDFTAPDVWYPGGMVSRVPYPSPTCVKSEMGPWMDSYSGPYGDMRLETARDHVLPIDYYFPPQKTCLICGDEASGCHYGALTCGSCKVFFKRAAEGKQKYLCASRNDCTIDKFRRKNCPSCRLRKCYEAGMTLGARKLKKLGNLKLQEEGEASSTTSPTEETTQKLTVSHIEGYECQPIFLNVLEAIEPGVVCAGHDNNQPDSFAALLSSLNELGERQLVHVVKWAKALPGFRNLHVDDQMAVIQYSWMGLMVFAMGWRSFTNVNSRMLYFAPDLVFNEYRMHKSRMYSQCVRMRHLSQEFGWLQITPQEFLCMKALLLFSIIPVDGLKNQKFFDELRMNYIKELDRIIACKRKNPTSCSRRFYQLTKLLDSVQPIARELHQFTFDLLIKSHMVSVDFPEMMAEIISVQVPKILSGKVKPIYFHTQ
Assay: qHTS assay to identify small molecule antagonists of the androgen receptor (AR) signaling pathway (AID 743035; active = well fitted inhibition curve with a large enough effect in the signal ratio in the repeat runs, not every such curve was filed as active; the % refers to the signal ratio; also: potency is read from the fitted curve at half-maximal effect)
Details: HEK293 AR-UAS-bla, R1881-stimulated, beta-lactamase FRET, 16 h; series mostly up to 58.5 µM; activity change, negative = inhibition: at the top concentration
Summary of the method: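 R1881 agonist challenge of a HEK293 UAS-beta-lactamase AR reporter line in the presence of compound (16 h, 37C); signal taken as FRET fluorescence after 2 h with LiveBLAzer B/G substrate at room temperature.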

In the case of `OC(CCN1CCCC1)(c1ccccc1)C1CCCCC1` (centres undefined), the “activity change, negative = inhibition” value is reported as 2.68% [at 27 µM].

Point of comparison: `CCC(=O)OC`, “activity change, negative = inhibition” value -0.0572% [at 78.9 µM]. Against it:
- O=C(OC(=O)c1ccccc1)c1ccccc1 — higher, 0.528% [at 78.9 µM]

With `O=[N+]([O-])c1cc(C2CCCCC2)c(O)c([N+](=O)[O-])c1` the Potency was 5.48 µM (active).

Target: Androgen receptor (Homo sapiens) (UniProt P10275)
Assay: qHTS assay to identify small molecule agonists of the androgen receptor (AR) signaling pathway (AID 743036; active = well fitted activation curve with a large enough effect in the signal ratio in the repeat runs, with a control signal flat, not every such curve was filed as active; the % refers to the signal ratio)
Details: HEK293 AR-UAS-bla GripTite, beta-lactamase FRET ratio, 16 h; series mostly up to 62.4 µM; activation: at the top concentration
Summary of the method: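 Fluorescence from a beta-lactamase FRET substrate served as read-out in AR-UAS-bla GripTite HEK293 cells. Cells were treated with DMSO-dissolved compounds for 16 h at 37C, then with LiveBLAzer B/G substrate for 2 h at room temperature.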

In the case of `OC(CCN1CCCC1)(c1ccccc1)C1CCCCC1` (centres undefined), the “activation” value is reported as 2.45% [at 29.2 µM].

Point of comparison: `CC1=Nc2ccc3ccccc3c2C1(C)C`, “activation” value 5.97%. Against it:
- C[C@@H](O[C@H]1OCCN(Cc2n[nH]c(=O)[nH]2)[C@H]1c1ccc(F)cc1)c1cc(C(F)(F)F)cc(C(F)(F)F)c1 — higher, 11.7%

In the case of `CCC(=O)OC`, the “activation” value is reported as 0.0178% [at 79.1 µM].

Target: Androgen receptor (Homo sapiens) (UniProt P10275)
Assay: qHTS assay to identify small molecule agonists of the androgen receptor (AR) signaling pathway using the MDA cell line (AID 743040; also: nearly all actives have a fitted effect of over 20% in size)
Details: MDA-kb2 AR-luc cells, MMTV luciferase, 16 h, active compounds read high; series mostly up to 70.3 µM; activity change: at the top concentration
Summary of the method: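 Agonist activity is measured as luciferase luminescence in human MDA-kb2 cells whose MMTV reporter responds to both AR and GR. Compounds in DMSO incubate 16 h at 37C, 0% CO2, and ONE-Glo is read after 30 min.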

Point of comparison: `C/C=C/C=C/C=O`, “activity change” value 3.35%. Against it:
- c1cc(N(CC2CO2)CC2CO2)ccc1Cc1ccc(N(CC2CO2)CC2CO2)cc1 (centres undefined) — lower, -3.7%
- C[C@@H](O[C@H]1OCCN(Cc2n[nH]c(=O)[nH]2)[C@H]1c1ccc(F)cc1)c1cc(C(F)(F)F)cc(C(F)(F)F)c1 — lower, -8.77%
- O=[N+]([O-])c1cc(C2CCCCC2)c(O)c([N+](=O)[O-])c1 — lower, -5.01%
- C[C@@H]1CC(=O)NN=C1c1ccc(NN=C(C#N)C#N)cc1 — lower, 0.758%
- CC1=Nc2ccc3ccccc3c2C1(C)C — lower, -3.78%

For `OC(CCN1CCCC1)(c1ccccc1)C1CCCCC1` (centres undefined), the “activity change” value was -1.22% [at 32.5 µM].

Point of comparison: `O=C(OC(=O)c1ccccc1)c1ccccc1`, “activity change” value 1.16% [at 95 µM]. Against it:
- CCC(=O)OC — lower, 0.845% [at 95 µM]

System: not listed separately
Assay: qHTS assay to identify small molecule antagonists of the androgen receptor (AR) signaling pathway using the MDA cell line - cell viability counter screen (AID 743041; also: nearly all actives have a fitted effect of over 45% in size; also: potency is read from the fitted curve at half-maximal effect)
Details: MDA-kb2 viability, CellTiter-Fluor, 16 h, cells co-treated with R1881 androgen agonist; series mostly up to 70.3 µM; viability change, negative = cytotoxic: at the top concentration
Summary of the method: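 qHTS viability read-out; MDA-kb2 AR-luc; R1881-stimulated; 16 h exposure at 37C, 0% CO2; CellTiter-Fluor, 30 min; fluorescence intensity.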

Point of comparison: `CCCCN1CCCC1C(=O)Nc1c(C)cc(C)cc1C` (centres undefined), “viability change, negative = cytotoxic” value -1.02%. Against it:
- c1cc(N(CC2CO2)CC2CO2)ccc1Cc1ccc(N(CC2CO2)CC2CO2)cc1 (centres undefined) — lower, -17%
- O=c1cc(-c2ccccc2)oc2ccc3ccccc3c12 — higher, -0.159%
- Nc1cccc2c1CN(C1CCC(=O)NC1=O)C2=O (centres undefined) — higher, 8.87%
- Cc1ccc(Cl)c(Nc2ccccc2C(=O)O)c1Cl — lower, -2.9%
- C=C/C(C)=C/C/C=C(\C)CCC=C(C)C — higher, -0.788%
- C=C(C)CCCC(C)CCO (centres undefined) — higher, 0.371%
- CCC1(CO)COCOC1 — higher, 6.59%
- COC(=O)CCS — higher, 2.52%
- Cc1cc(C)c(N)cc1C — higher, 9.14%
- CC(=O)Nc1ccc(C)cc1C — higher, 13%
- COC(=O)CS — higher, 1.82%
- O=C(O)CCCCCCCCCCCBr — higher, -0.411%
- C1C[C@@H]2[C@H]3CC[C@H](C3)[C@@H]2C1 — higher, -0.822%
- CCOC(=O)[C@H](CCc1ccccc1)N[C@@H](C)C(=O)N(CC(=O)O)C1Cc2ccccc2C1 — higher, 6.92%
- C/C=C/C=C/C=O — higher, 22.9%
- CC1(C)S[C@@H]2[C@H](NC(=O)C(c3ccccc3)S(=O)(=O)O)C(=O)N2[C@H]1C(=O)O (some centres undefined) — higher, 26.2%
- CCCCCCNC(=O)n1cc(F)c(=O)[nH]c1=O — higher, 5.11%
- Oc1c(I)cc(I)c2cccnc12 — lower, -6.18%
- CC(=O)NC1(c2cccc(F)c2)CCN(CC[C@@]2(c3ccc(Cl)c(Cl)c3)CN(c3ccccc3)C(=O)CO2)CC1 — lower, -26%

Point of comparison: `CN(C(=O)CN(CCO)CC(=O)N(C)C(C)(C)Cc1ccccc1)C(C)(C)Cc1ccccc1`, “viability change, negative = cytotoxic” value 14% [at 32.5 µM]. Against it:
- OC(CCN1CCCC1)(c1ccccc1)C1CCCCC1 (centres undefined) — lower, -2.01% [at 32.5 µM]
- C/C=C(/C(=C/C)c1ccc(O)cc1)c1ccc(O)cc1 — lower, 7.57% [at 32.5 µM]

In the case of `CCn1cc(C(=O)O)c(=O)c2cc(F)c(N3CCNCC3)cc21`, the Potency is reported as “inactive”.
For `CN1C(=O)OC(C)(C)C1=O`, the Potency was “inactive”.
In the case of `O=[N+]([O-])c1cc(C2CCCCC2)c(O)c([N+](=O)[O-])c1`, the Potency is reported as 30.5 µM (active).
In the case of `C[C@@H]1CC(=O)NN=C1c1ccc(NN=C(C#N)C#N)cc1`, the Potency is reported as 29.8 µM (active).

Point of comparison: `CCC(OCCCOC)OC(C)=O` (centres undefined), “viability change, negative = cytotoxic” value 6.6% [at 95 µM]. Against it:
- O=C1c2ccccc2C(=O)C1(O)O — lower, -1.45% [at 95 µM]
- O=C(CCc1ccc(O)cc1)c1c(O)cc(O)cc1O — lower, -0.0746% [at 95 µM]
- C(=C\c1ccccc1)/c1ccccc1 — lower, 2.57% [at 95 µM]
- CCC(=O)OC — lower, 1.9% [at 95 µM]
